Compound activity as filed in PubChem BioAssay.
In the library only some 5.1% were active in any assay of this set; here they are far more common.
GRIN3A LBD mod: modulates the human NR3A ligand-binding domain; NR3A LBD differential scanning fluorimetry, Tm shift; 0% = protein alone, 100% = glycine-bound protein; Tm shift relative to glycine control, % at 25 µM; 340,000 tested, 2.5% active;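 active means melting temperature shift of at least 10% of the positive control shift, at one fixed dose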
CRFR2-BP ag: CRF-BP/CRF-R2 complex agonism. HEK293 CRF-R2/CRF-BP, calcium dye fluorescence (FLIPR); percent of saturating CRF peptide response. activation, % at 13.2 µM. 350,000 tested, 0.46% active;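 active means activation of at least 50%, plus an integration ratio under a set limit after plate pattern correction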;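 further: plate controls were neutral control wells without compound for no effect and CRF at EC100 for full effect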
CRFBP-R2 block: CRF-BP/CRF-R2 complex antagonism. HEK293 CRF-R2/CRF-BP, CRF-induced calcium fluorescence. inhibition, % at 11.8 µM. 350,000 tested, 0.59% active;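 active means inhibition of the ligand-induced calcium signal above about 50% at the single tested concentration, limit read from the data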
TMEM16A act: activators or potentiators of mouse TMEM16A chloride channel | HEK293 TMEM16A/YFP-H148Q/I152L, iodide quench fluorescence; hits give low values | AID 623877 | B-score at 10 µM | Q8BHY3 | 340,000 tested, 0.3% active;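 active means fluorescence-ratio B-score plate-corrected deviation score at least 3 library SD below zero, with starting fluorescence score within 5 deviations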;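 further: channel opened by trigger with iodide after compound preincubation; score built on the fluorescence ratio of max minus min over baseline; more negative score means more quench and so TMEM16A activation or potentiation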
Target sequence (Q8BHY3 whole entry, looked up): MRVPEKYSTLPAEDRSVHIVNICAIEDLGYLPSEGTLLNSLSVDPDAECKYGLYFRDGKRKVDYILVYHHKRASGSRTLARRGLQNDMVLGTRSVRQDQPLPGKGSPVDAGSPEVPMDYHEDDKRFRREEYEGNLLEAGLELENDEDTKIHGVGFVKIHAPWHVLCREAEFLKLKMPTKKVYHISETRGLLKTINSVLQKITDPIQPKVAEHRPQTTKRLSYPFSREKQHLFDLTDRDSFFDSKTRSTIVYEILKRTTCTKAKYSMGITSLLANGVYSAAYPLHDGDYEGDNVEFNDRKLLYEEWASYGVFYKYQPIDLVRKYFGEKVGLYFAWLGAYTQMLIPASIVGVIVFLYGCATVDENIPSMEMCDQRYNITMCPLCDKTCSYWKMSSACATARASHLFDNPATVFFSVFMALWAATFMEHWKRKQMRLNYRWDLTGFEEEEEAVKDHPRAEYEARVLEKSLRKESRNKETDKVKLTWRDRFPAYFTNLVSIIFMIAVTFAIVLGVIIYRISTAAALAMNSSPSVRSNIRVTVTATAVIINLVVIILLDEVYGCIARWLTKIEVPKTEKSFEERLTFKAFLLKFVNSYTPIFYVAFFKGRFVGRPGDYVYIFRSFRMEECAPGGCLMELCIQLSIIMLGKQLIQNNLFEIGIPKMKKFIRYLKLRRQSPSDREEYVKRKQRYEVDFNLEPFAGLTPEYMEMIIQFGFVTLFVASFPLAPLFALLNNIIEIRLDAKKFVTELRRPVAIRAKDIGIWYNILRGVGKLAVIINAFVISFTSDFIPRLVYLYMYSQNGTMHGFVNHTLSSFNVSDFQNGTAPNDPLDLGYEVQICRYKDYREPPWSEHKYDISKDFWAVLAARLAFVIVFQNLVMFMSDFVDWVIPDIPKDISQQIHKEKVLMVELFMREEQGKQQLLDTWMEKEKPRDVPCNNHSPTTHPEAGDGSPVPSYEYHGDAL
MPTP inh: inhibitors of mitochondrial permeability transition pore | isolated mouse mitochondria, Ca2+ swelling absorbance, 30 min | 360,000 tested, 1.4% active | inhibition, % at 10 µM;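 active means inhibition of 50% or more, scaled per plate between neutral and stimulator controls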;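 further: 0% = DMSO wells given calcium and 100% = 1 mM EGTA wells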
ANO1 block: blocks the mouse calcium-activated chloride channel TMEM16A; Q8BHY3; HEK293 TMEM16A/YFP iodide influx fluorescence, ionomycin; normalized B-score (activity score, 25-100; higher = stronger inhibition) at 10 µM; 310,000 tested, 1.2% active; AID 588511;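 active means ratio plate-corrected score three or more library SD toward inhibition, starting fluorescence score within five deviations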;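 further: score derived from kinetic fluorescence span divided by baseline fluorescence per well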
The depositor's hits bear a star.

How did O=c1cc(-c2c(F)c(F)c(F)c(F)c2F)oc2c(F)c(F)c(F)c(F)c12 do in these assays?
ANO1 block: 25*

What do the screens show for `Cc1ccc(C(=O)N/N=C/c2cc(C)n(-c3ccc(Br)cc3)c2C)cc1[N+](=O)[O-]`?
GRIN3A LBD mod: 14*; CRFR2-BP ag: -2; CRFBP-R2 block: -10; TMEM16A act: inactive; MPTP inh: 3; ANO1 block: inactive

What do the screens show for `O=C(CCn1c2c(c3ccccc31)CCCC2)NNC(=O)c1ccc(Cl)c([N+](=O)[O-])c1`?
GRIN3A LBD mod: 20*; CRFR2-BP ag: -1; CRFBP-R2 block: 18; TMEM16A act: inactive; MPTP inh: 26; ANO1 block: inactive

How did CC(=O)Nc1ccc(NC(=O)c2cc(=O)c3cc(C)c(C)cc3o2)cc1 do in these assays?
GRIN3A LBD mod: 12*; CRFR2-BP ag: -2; CRFBP-R2 block: 6; TMEM16A act: inactive; MPTP inh: 3; ANO1 block: inactive

What do the screens show for `CCOc1ccccc1NC(=S)NCCc1ccccc1`?
GRIN3A LBD mod: 0; CRFR2-BP ag: 1; CRFBP-R2 block: 1; TMEM16A act: -5.2*; MPTP inh: 2; ANO1 block: inactive

How did O=C(NCc1ccccc1)c1ccc2nnsc2c1 do in these assays?
GRIN3A LBD mod: -1; CRFR2-BP ag: -2; CRFBP-R2 block: -2; TMEM16A act: inactive; MPTP inh: 2; ANO1 block: inactive

What do the screens show for `COC(=O)C1CCCCN1C(=O)c1cc(COc2cccc3cccnc23)on1` (stereo unspecified)?
GRIN3A LBD mod: -1; CRFR2-BP ag: 0; CRFBP-R2 block: -13; TMEM16A act: inactive; MPTP inh: 1; ANO1 block: inactive

How did CC1CCCCN1CC(O)COc1ccc(OCC(O)CN2CCCCC2C)cc1 (stereo unspecified) do in these assays?
GRIN3A LBD mod: -2; CRFR2-BP ag: -1; CRFBP-R2 block: 13; TMEM16A act: inactive; MPTP inh: 0; ANO1 block: inactive

How did Nc1nn(-c2ccccc2)c(N)c1N=Nc1ccccc1F do in these assays?
GRIN3A LBD mod: -2; CRFR2-BP ag: 0; CRFBP-R2 block: -53; TMEM16A act: inactive; MPTP inh: -10; ANO1 block: inactive

How did COc1ccccc1CC1(C)C(=O)Nc2ccc(S(=O)(=O)NC3CCCCC3)cc21 (stereo unspecified) do in these assays?
MPTP inh: 1

Results for O=C(Nc1ccccc1C(=O)N/N=C/c1ccc(O)cc1)c1ccccc1 ?
GRIN3A LBD mod: 7; CRFR2-BP ag: 2; CRFBP-R2 block: 4; TMEM16A act: inactive; MPTP inh: -2; ANO1 block: inactive

What do the screens show for `O=C(N/N=C/c1c(O)n(-c2ccc(Cl)cn2)c(=O)c2ccccc12)c1ccncc1`?
GRIN3A LBD mod: -5; CRFR2-BP ag: 55*; CRFBP-R2 block: -68; TMEM16A act: inactive; MPTP inh: -2; ANO1 block: inactive

What do the screens show for `Cc1ccc(C(C)NC(=O)c2cc3cc(Br)ccc3oc2=N)cc1` (stereo unspecified)?
GRIN3A LBD mod: -5; CRFR2-BP ag: 4; CRFBP-R2 block: -13; TMEM16A act: inactive; MPTP inh: 0; ANO1 block: inactive

How did FC(F)(F)c1ccc(/C=N/N2CCN(Cc3cccc4ccccc34)CC2)cc1 do in these assays?
GRIN3A LBD mod: 2; CRFR2-BP ag: 1; CRFBP-R2 block: 5; TMEM16A act: inactive; MPTP inh: 1; ANO1 block: inactive

How did O=C(O)c1ccccc1-c1ccccc1C(=O)Nc1ccc(F)cc1 do in these assays?
GRIN3A LBD mod: 2; CRFR2-BP ag: 2; CRFBP-R2 block: -2; TMEM16A act: inactive; MPTP inh: 0; ANO1 block: inactive

Results for Oc1cccc(Nc2nc(-c3ccccc3)nc3ccccc23)c1 ?
GRIN3A LBD mod: 28*; CRFR2-BP ag: 4; CRFBP-R2 block: -16; TMEM16A act: inactive; MPTP inh: 3; ANO1 block: inactive

What do the screens show for `O=C(CN1CCN(C(=O)CCC(=O)N2CCC(c3ccccc3)=N2)CC1)Nc1cccc(F)c1`?
CRFR2-BP ag: -1; CRFBP-R2 block: -18; MPTP inh: 0

What do the screens show for `Cn1c(CN2CCN(S(C)(=O)=O)CC2)nc2cc([N+](=O)[O-])ccc21`?
GRIN3A LBD mod: -2; CRFR2-BP ag: -1; CRFBP-R2 block: 4; TMEM16A act: inactive; MPTP inh: 0; ANO1 block: inactive

How did O=C1c2ccccc2[C@@H]2C[C@H]3O[C@H]3CCN12 do in these assays?
GRIN3A LBD mod: -2; CRFR2-BP ag: 0; CRFBP-R2 block: -8; TMEM16A act: inactive; MPTP inh: 4

Results for O=C(CN1CCN(C(=O)CCC(=O)N2CCC(c3ccccc3)=N2)CC1)Nc1ccc(F)cc1 ?
GRIN3A LBD mod: 18*; CRFR2-BP ag: -1; CRFBP-R2 block: -3; TMEM16A act: inactive; MPTP inh: 0

How did COc1cc(Br)cc(/C=N/NC(=O)Cc2ccc(C(F)(F)F)cc2[N+](=O)[O-])c1O do in these assays?
GRIN3A LBD mod: 25*; CRFR2-BP ag: 0; CRFBP-R2 block: -33; TMEM16A act: inactive; MPTP inh: 16; ANO1 block: inactive

Results for CCC1(C)Cc2c(C#N)c(N)sc(=S)c2CO1 (stereo unspecified) ?
GRIN3A LBD mod: 3; CRFR2-BP ag: 3; CRFBP-R2 block: 5; TMEM16A act: -25*; MPTP inh: 2; ANO1 block: inactive

How did O=C(CNc1ccccc1F)Nc1cccc(S(=O)(=O)N2CCCCC2)c1 do in these assays?
GRIN3A LBD mod: -2; CRFR2-BP ag: -2; CRFBP-R2 block: 4; TMEM16A act: inactive; MPTP inh: 1

Results for COc1ccc(C(C(=O)NC2CCCCC2)N(Cc2cccs2)C(=O)Cc2c[nH]c3ccccc23)cc1OC (stereo unspecified) ?
GRIN3A LBD mod: -7; CRFR2-BP ag: 3; CRFBP-R2 block: 52*; TMEM16A act: inactive; MPTP inh: 8; ANO1 block: inactive

What do the screens show for `COc1ccc(N(C)S(=O)(=O)c2cccc(C(=O)Nc3ccc(-n4cnnn4)cc3)c2)cc1`?
GRIN3A LBD mod: 26*; CRFR2-BP ag: 8; CRFBP-R2 block: -22; TMEM16A act: inactive; MPTP inh: 3; ANO1 block: inactive

Results for COc1ccc(CNC(=O)CN(CCC(C)C)S(=O)(=O)c2ccc3c(c2)OCCO3)cc1 ?
GRIN3A LBD mod: 154*; CRFR2-BP ag: -3; CRFBP-R2 block: 8; TMEM16A act: inactive; MPTP inh: 2; ANO1 block: inactive

What do the screens show for `Clc1ccc(-c2csc(Nc3cccnc3)n2)cc1`?
GRIN3A LBD mod: 15*; CRFR2-BP ag: -2; CRFBP-R2 block: -11; TMEM16A act: inactive; MPTP inh: 2; ANO1 block: inactive

How did O=C(c1ccc2ccccc2c1)N1CCN(c2ccc([N+](=O)[O-])c(N3CCOCC3)c2)CC1 do in these assays?
GRIN3A LBD mod: 17*; CRFR2-BP ag: 0; CRFBP-R2 block: 14; TMEM16A act: inactive; MPTP inh: -2; ANO1 block: inactive
